Nrf2 activator – Nrf2 pathway activation; AREc32 ARE-luciferase reporter (MCF7-derived line), luminescence, 24 h; Potency, µM (highest dose often 46.1 µM), most hits filed as activators; 410,000 compounds, 0.31% hits; AID 624171; note: nearly all actives have a fitted effect of over 65% in size
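Reporter line AREc32 (ARE-Fluc), seeded overnight in OPTI-MEM with 5% FBS; compound pin-transferred, 24 hr at 37 deg C, 5% CO2; luminescent read-out.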
Nrf2 inh – Nrf2 pathway inhibition. A549 ARE-Fluc reporter, luciferase luminescence, 18-24 h. 360,000 compounds, 2.1% hits. Potency, µM (series often up to 46 µM), most hits filed as inhibitors; note: nearly all actives have a fitted effect of over 60% in size
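Nrf2 activity is the BugLite luminescence, read 15 min after reagent at room temperature, following CellTiter-Fluor cytotoxicity readout (30 min, 37C). Compound titrations were applied for 18-24 h to 5000 A549 ARE_Fluc cells/well in 5% FBS OPTI-MEM.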
Pin1 inh – blocks the human prolyl isomerase Pin1; Q13526; Pin1 FP peptide displacement, HiFluor488, 10 min; Potency, µM (top dose mostly 115 µM), most hits filed as inhibitors; 390,000 compounds, 0.009% hits; active = well fitted inhibition curve with a large enough effect in the polarisation, with a control signal flat, not every such curve was filed as active; inconclusive = small, poorly fitted or top-dose-only effect, or effect the other way, or a change in a side signal; inactive = no such curve, though single readings can be large or run the other way; the % refers to the polarisation
Target sequence (Q13526 whole entry, looked up): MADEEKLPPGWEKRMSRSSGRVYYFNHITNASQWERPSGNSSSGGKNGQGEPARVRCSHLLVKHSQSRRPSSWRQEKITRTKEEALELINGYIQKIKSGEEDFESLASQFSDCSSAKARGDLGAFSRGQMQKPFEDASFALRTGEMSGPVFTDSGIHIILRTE
A549 tox-1 – A549 cytotoxicity, counter-screen for Nrf2 inhibitors | A549 ARE-Fluc cells, CellTiter-Fluor viability, 18-24 h | Potency, µM (highest dose often 46 µM), hits mostly inhibitors | 390,000 compounds, 0.16% hits
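Cytotoxicity counterscreen: CellTiter-Fluor fluorescence was measured in A549 ARE_Fluc cells after 18-24 h of compound exposure in a concentration series. The subsequent BugLite luminescent read reports ARE-luciferase activity.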
FLuc counter 3 – counter-screen for Nrf2 inhibitors: firefly luciferase enzyme inhibition; Potency, µM (top dose mostly 57.5 µM), most hits filed as inhibitors; 1,400 compounds, 4% hits; AID 720522; shares compounds with Nrf2 inh; purified firefly luciferase, luminescence inhibition; note: nearly all actives have a fitted effect of over 65% in size
Target sequence (P08659 whole entry, looked up): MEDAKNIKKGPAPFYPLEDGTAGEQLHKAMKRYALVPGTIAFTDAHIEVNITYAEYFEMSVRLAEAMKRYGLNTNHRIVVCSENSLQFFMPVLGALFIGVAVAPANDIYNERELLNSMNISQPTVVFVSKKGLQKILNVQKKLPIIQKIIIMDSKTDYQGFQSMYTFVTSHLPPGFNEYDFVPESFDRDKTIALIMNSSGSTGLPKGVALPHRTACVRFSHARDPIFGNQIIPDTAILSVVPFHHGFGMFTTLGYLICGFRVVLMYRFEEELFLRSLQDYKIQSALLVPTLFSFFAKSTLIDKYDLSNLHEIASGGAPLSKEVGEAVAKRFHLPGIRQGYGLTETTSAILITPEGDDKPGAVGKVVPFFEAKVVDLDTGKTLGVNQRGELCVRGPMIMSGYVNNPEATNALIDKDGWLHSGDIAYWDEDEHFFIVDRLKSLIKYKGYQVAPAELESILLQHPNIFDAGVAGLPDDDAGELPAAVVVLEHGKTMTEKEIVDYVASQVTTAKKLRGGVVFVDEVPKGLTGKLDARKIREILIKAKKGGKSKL
A549 tox-2 – A549 cytotoxicity, Nrf2 inhibitor counterscreen; A549 ARE-Fluc cells, cytotoxicity counterscreen; 1,400 compounds, 2% hits; Potency, µM (series often up to 46.1 µM), most hits filed as inhibitors; shares compounds with Nrf2 inh;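 note: cells exposed to compounds for 18 to 24 hours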
Nrf2 ARE inh – reduces Nrf2 ARE reporter signal in A549 cells; shares compounds with Nrf2 inh; A549 ARE-firefly luciferase reporter, luminescence; Potency, µM (series often up to 46.1 µM), most hits filed as inhibitors; 1,400 compounds, 74% hits; AID 720524; note: nearly all actives have a fitted effect of over 65% in size
Numbers stand for hits; 0 = inactive; ? = inconclusive; - = no result shown; ! = repeats disagree. Shown are actives, neighbours in structure and some others; about 2.2% of the full set was active somewhere. Unless noted, calls come from the whole dose curve; as a rule, active = well fitted curve in the direction sought with a large enough effect; inconclusive = small, poorly fitted or top-dose-only effect, or another doubt; inactive = no such curve, though single readings can be large; an effect the other way counts as inactive or inconclusive.

SMILES	Nrf2 activator	Nrf2 inh	Pin1 inh	A549 tox-1	FLuc counter 3	A549 tox-2	Nrf2 ARE inh
COc1cccc(-c2ncc3ccccc3c2COC(=O)N2CCCCC2)c1	0	5.8µM	?	0	0	0	?
CCn1ccc2cc(S(=O)(=O)N3CCCN(C(=O)Nc4ccc(C)cc4Cl)CC3)ccc21	0	-	0	0	-	-	-
Cc1cc(C)nc(SCC(=O)Nc2ccnc3ccccc23)n1	0	1.2µM	0	?	0	0	0
COc1ccc(OC)c(CCNC(=O)C(C)n2nc(C)c3c(C)n(-c4ccc(C)cc4)nc3c2=O)c1 (stereo not drawn)	0	6.5µM	0	?	0	?	3.7µM
COc1ccc(Cl)cc1Nc1nc(-c2sc(NC(=O)C(C)(C)C)nc2C)cs1	0	4.1µM	0	0	0	0	1.8µM
Cc1c2cnn(CC(=O)N3CCN(c4ccccc4)CC3)c(=O)c2c(C)n1Cc1ccc(F)cc1	0	?	0	0	-	-	-
Cc1ccc(NC(=O)Nc2ccc3c(c2)N(C)C(=O)c2ccccc2S3)c(C)c1	0	0	0	0	-	-	-
Cn1c(=O)n(C)c2cc(NS(=O)(=O)c3ccc(Cl)cc3)c(NCc3ccccc3)cc21	?	?	0	0	-	-	-
Cc1ccc(NC(=O)Cn2c(=O)n(Cc3ccco3)c(=O)c3sc4ccccc4c32)cc1C	0	0	0	0	-	-	-
Cc1cc(C)n(S(=O)(=O)/C=C/c2ccccc2)n1	3.16µM	9.2µM	0	?	0	0	0
COc1ccc2[nH]c3c(C)c4ccncc4c(C)c3c2c1	0	8.2µM	0	?	0	?	2.6µM
COC(=O)c1c(C)oc2ccc(N(C(=O)Oc3ccccc3)S(=O)(=O)c3ccc(C(C)(C)C)cc3)cc12	0	2.3µM	0	0	0	0	5.2µM
Cc1nn(Cc2ccc(Cl)cc2)c(C)c1NC(=O)c1cc(-c2ccc3c(c2)OCO3)on1	0	4.1µM	0	?	0	0	9.2µM
CCCN1CCC(=O)N(C(CSc2ccc(C)cc2)CC(C)C)CC1 (stereo not drawn)	-	?	0	0	-	-	-
COc1ccc(OC)c(Nc2nc(-c3sc(NC(=O)C(C)(C)C)nc3C)cs2)c1	0	8.2µM	0	0	0	0	?
CCCNc1nc(NCc2ccccc2OC)c2cnn(C)c2n1	0	-	0	0	-	-	-
CCn1nc(-c2ccccc2)c(-c2ccccc2)c(C(=O)OCCOC)c1=O	0	0	0	0	-	-	-
COc1cc(OC)c(NC(=O)c2c(N3CCCC3=O)c3cc(C)ccc3n2C)cc1Cl	0	?	0	0	-	-	-
Cc1cccc2sc(NNC(=O)c3ccc(S(=O)(=O)N4CCc5ccccc5C4)cc3)nc12	0	?	0	0	0	0	6.5µM
CCN1/C(=C/c2ccc3cccc(C)c3[n+]2CC)Sc2ccccc21	0	2.59µM	?	?	0	?	2.06µM
O=C(Oc1ccc(N(Cc2cccs2)C2=NS(=O)(=O)c3ccccc32)cc1)c1ccccc1Cl	0	1.03µM	0	0	0	0	3.66µM
COc1ccc(OC(C)c2nc3ccccc3[nH]2)cc1 (stereo not drawn)	0	9.2µM	0	0	0	0	0
CCOC(=O)N1CCN(S(=O)(=O)c2ccc(C(=O)NNc3nc4ccc(Cl)cc4s3)cc2)CC1	0	5.8µM	0	?	0	0	7.3µM
COc1ccc(C(=O)Nc2ccc(-c3nc4ccccc4s3)c(Cl)c2)cc1Cl	0	0	0	0	-	-	-
COc1cccc(NC(=O)CN2C(=O)c3cccc4cccc2c34)c1	0	0	0	0	-	-	-
SMILES	Nrf2 activator	Nrf2 inh	Pin1 inh	A549 tox-1	FLuc counter 3	A549 tox-2	Nrf2 ARE inh
COc1ccccc1N(CC(=O)NCCSCc1ccccc1)S(=O)(=O)c1ccccc1	0	-	-	-	-	-	-
CC(C)(C)c1ccc(S(=O)(=O)NCc2ccc3c(c2)CCN3C(=O)c2ccccc2)cc1	0	-	0	0	-	-	-
O=C(COc1ccc2c(-c3ccccc3)cc(=O)oc2c1)Nc1cccnc1	0	2.3µM	0	0	0	0	1.8µM
CCOC(=O)c1cc(-c2ccccc2)n(CCC(=O)NCCc2ccc(C)cc2)c1C	0	-	0	0	-	-	-
CCC(Oc1ccccc1)C(=O)Nc1cc(-c2ccccc2F)nn1-c1ccccc1 (stereo not drawn)	0	-	?	0	-	-	-
COc1ccc(Cl)cc1S(=O)(=O)N1CCN(S(=O)(=O)c2ccc3c(c2)OCCO3)CC1	-	?	0	0	-	-	-
CN1CCN(C2=C(NS(=O)(=O)c3cccs3)C(=O)c3ccccc3C2=O)CC1	0	?	0	0	-	-	-
CCOC(=O)N1CCN(C(=O)c2ccc3c(=O)n(Cc4ccc(Cl)cc4)c(=S)[nH]c3c2)CC1	0	?	0	0	-	-	-
NC(=Nc1nc(-c2ccccn2)cc2ccccc12)c1ccccn1	0	1.5µM	0	0	0	0	1.6µM
O=C1CCC2S/C(=C/Nc3ccc(C(F)(F)F)cc3)C(=O)N12 (stereo not drawn)	0	1.03µM	0	0	10.7µM	0	4.11µM
CCc1ccc(-n2nc3ccc(NC(=O)COc4ccc(OC)cc4)cc3n2)cc1	0	1.6µM	0	0	0	0	0
COc1ccc(-c2onc(C)c2C)cc1S(=O)(=O)N1CCN(c2ccc(Cl)cc2)CC1	0	?	0	0	-	-	-
Cc1nc2c(c(C)c1CCC(=O)N1CCN(c3ccccc3)CC1)c(=O)n(C)c(=O)n2C	0	0	0	0	-	-	-
Cc1cn(C)c(CC(=O)NCc2ccccc2Cl)c1C(=O)O	0	-	0	0	-	-	-
O=C(NCC(c1cccnc1)N1CCc2ccccc21)c1cccc(F)c1 (stereo not drawn)	0	?	0	0	-	-	-
CCOc1ccc(S(=O)(=O)N(C(C)=O)c2ccc3oc(C)c(C(=O)OC)c3c2)cc1	0	2.1µM	0	0	0	0	23µM
CSC(=S)NN=C(C)c1cccc(C)n1	0	4.1µM	0	?	?	0	-
COc1ccc(C(=O)N2CCN(c3ccc([N+](=O)[O-])c(NCCc4ccc(OC)c(OC)c4)c3)CC2)cc1	0	2.9µM	0	?	0	0	5.8µM

Bioassay records as filed in PubChem.
